Test results as given in article PMC4336329 (PLoS ONE, 2015).
The campaign covered roughly 310,000 compounds. About 14,000 (4.5%) showed an effect of 50% or more. Effects have a minus sign here. The sample as a whole holds a higher share of strong results than the screen did.

biological target: human ether-à-go-go-related gene (hERG) potassium channel (human, UniProt Q12809); test: primary screen, population patch clamp on CHO cells stably expressing hERG; higher = less effect of the substance
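Note: peak tail current of the secondary pulse compared with the same well before compound.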

human ether-à-go-go-related gene (hERG) potassium channel, sequence (Q12809 whole entry, looked up): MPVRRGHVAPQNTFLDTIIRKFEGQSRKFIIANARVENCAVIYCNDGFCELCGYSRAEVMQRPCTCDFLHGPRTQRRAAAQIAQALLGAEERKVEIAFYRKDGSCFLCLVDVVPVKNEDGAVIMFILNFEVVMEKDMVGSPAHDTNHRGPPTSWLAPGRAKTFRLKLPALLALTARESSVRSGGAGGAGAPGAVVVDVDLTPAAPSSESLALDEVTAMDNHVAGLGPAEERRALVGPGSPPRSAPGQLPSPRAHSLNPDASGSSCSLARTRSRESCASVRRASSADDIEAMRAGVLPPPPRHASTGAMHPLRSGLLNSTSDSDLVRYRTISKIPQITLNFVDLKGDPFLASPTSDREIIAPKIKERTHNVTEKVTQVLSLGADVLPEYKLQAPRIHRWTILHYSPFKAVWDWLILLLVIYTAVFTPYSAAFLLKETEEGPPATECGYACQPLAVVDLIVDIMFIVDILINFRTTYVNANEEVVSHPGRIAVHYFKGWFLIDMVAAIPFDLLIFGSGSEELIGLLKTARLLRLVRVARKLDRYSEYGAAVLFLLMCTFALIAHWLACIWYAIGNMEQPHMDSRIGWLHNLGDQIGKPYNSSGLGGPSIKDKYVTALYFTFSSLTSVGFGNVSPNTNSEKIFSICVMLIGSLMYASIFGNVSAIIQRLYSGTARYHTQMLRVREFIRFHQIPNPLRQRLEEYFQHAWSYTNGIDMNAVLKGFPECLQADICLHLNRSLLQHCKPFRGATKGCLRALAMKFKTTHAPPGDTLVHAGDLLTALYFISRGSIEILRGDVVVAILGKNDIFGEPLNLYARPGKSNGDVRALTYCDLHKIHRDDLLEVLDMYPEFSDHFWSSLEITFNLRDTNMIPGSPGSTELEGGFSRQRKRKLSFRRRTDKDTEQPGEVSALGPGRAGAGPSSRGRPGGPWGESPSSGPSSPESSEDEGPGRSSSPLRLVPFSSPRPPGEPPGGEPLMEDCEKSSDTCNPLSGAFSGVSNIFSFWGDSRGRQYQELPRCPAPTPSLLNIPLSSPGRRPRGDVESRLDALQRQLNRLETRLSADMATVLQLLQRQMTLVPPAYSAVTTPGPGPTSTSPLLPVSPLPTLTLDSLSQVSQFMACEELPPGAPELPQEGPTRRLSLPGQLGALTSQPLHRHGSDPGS

Structure (SMILES)	hERG current change (%, negative = inhibition) at 10uM [%]
CCCCCCCCn1c(N2CCN(c3cccc(Cl)c3)CC2)nc2c1c(=O)[nH]c(=O)n2C	5.65
CCOc1cc(CNc2ncc(-c3ccc(OC)cc3)n2C)ccc1O.O=C(O)C(=O)O	-48.3
COc1ccc(C(CNC(=O)c2ccco2)N2CCCC2)cc1 (stereo not drawn)	-7.05
CCOCCCNC(=S)N1C2CCC1CC(NC(=O)NC13CC4CC(CC(C4)C1)C3)C2 (stereo not drawn)	-8.16
COc1ccc(OCC(=O)N2c3ccc(C)cc3C3CN(C)CCC32)cc1 (stereo not drawn)	-5.12
COc1cccc(NC(=O)CCC(=O)NCc2ccco2)c1	17.2
CCCC(=O)c1ccc(N2CCN(C(=O)c3ccccc3Br)CC2)c(F)c1	-23.7
Cc1cc(NC(=O)c2ccc(Br)o2)ccc1NC(=O)c1ccco1	-58.2
COc1nnc(-c2ccc(C)cc2)c2ccccc12	5.93
CC(=O)Nc1ccc(NC(=O)C2CCCN(c3ncccn3)C2)cc1 (stereo not drawn)	2.63
CN(C(=O)COC(=O)CNS(=O)(=O)/C=C/c1ccccc1)C1CCS(=O)(=O)C1 (stereo not drawn)	23.3
C#CCOCCOCCOCCNc1nc(N2CCN(C(=O)C([C@@H](C)CC)n3cc(C(N)Cc4ccc(O)cc4)nn3)CC2)nc(N2CCN(C(=O)[C@H](CCC(=O)O)n3cc(C(N)[C@H](C)CC)nn3)CC2)n1.Cl (stereo partly drawn)	4.5
CCc1nnc(NC(=O)C(=O)NCCOC(=O)c2ccccc2Cl)s1	5.68
COc1ccc(-c2nc(SC(CC(=O)NCCN3CCOCC3)c3cccs3)n[nH]2)cc1 (stereo not drawn)	1.08
O=C(C1CCC(C(=O)N2CCCCC2)CC1)N1CCCCC1 (stereo not drawn)	6.09
CCCCC1=CC2=CC(=O)C(C)(OC(=O)CC)C(=O)C2=CN1c1ccc(OC)cc1 (stereo not drawn)	-13
CCC(=O)OC1(Cc2ccc(CC)cc2)CC(C)N(C)CC1C.Cl (stereo not drawn)	-59.4
Cc1cccc(NC2=NC(C)(C)N=C(N)N2)c1C	16.5
O=C(CN(C(=O)c1ccccc1Cl)N1C(=O)CCCC1=O)c1ccc(Cl)cc1	7.29
CC(=O)N(C)C1(c2nnnn2CCOC(=O)Nc2cccc3ccccc23)CCCC1	0.969
O=[N+]([O-])c1ccccc1/C=C/C=N/Nc1nc(N2CCCCC2)nc(N2CCCCC2)n1	-12.2

Structure (SMILES)	hERG current change (%, negative = inhibition) at 10uM [%]
Cc1nn(-c2ccccc2)c(N)c1Sc1cccc([N+](=O)[O-])c1.Cl	-65.9
O=c1c2ccccc2nc2n1CCCCC2	-4.17
O=C(/C=C/c1ccccc1)NC1CCS(=O)(=O)C1 (stereo not drawn)	18.1
FC(F)(F)c1ccc(-c2noc(CN3CCCN(C4CCCCC4)CC3)n2)cc1	-75.7
COc1ccc(C2=NS(=O)(=O)N(C)C(C(=O)Nc3ccc(F)cc3F)=C2)cc1	10.1
COc1ccc(-c2cn(Cc3ccc(C(N)=O)cc3)c(CCN)n2)cc1	-13.9
CC1=CC2=NC(=O)CC(C)(C(=O)N(CC(=O)NC3CCCC3)c3cc(C)cc(C)c3)N2C=C1 (stereo not drawn)	17.9
CCC(C)(C(=O)NC1CCCCC1)N(CC1CCCO1)C(=O)c1ccccn1 (stereo not drawn)	-63.3
Cc1ccc(NC(=O)NCc2ccc3c(c2)OCO3)cc1	5.69
CCN(CC)c1ccc(NC(=O)CCc2nnc3ccc(N4CCCCC4)nn23)c(C)c1	-12.8
Cc1ccc(Cn2c(=N)c(C(=O)NCCN3CCOCC3)cc3c(=O)n4ccccc4nc32)cc1	-63.2
C/C(=N\N1CCN(Cc2ccccc2)CC1)c1ccco1	-1.45
Nc1c(C(=O)C2CC2)sc2nc(-c3ccccc3)cc(C(F)(F)F)c12	18.8
COc1ccc(CCN=C(N)NS(=O)(=O)c2ccc(C)cc2)cc1OC	6.05
Cc1ccc(NC(=O)CS(=O)CC(=O)N(C2CCCC2)C(C)C(=O)NC2CCCCC2)cc1 (stereo not drawn)	-22.5
O=C(NCCc1cccs1)C1CC(c2cccc([N+](=O)[O-])c2)=NO1 (stereo not drawn)	-23.5
COc1cc(CNn2cnnc2)ccc1OCC(=O)NC(C)(C)C	1.29
O=[N+]([O-])c1ccc(C(O)CSC(=S)N2CCCCC2)cc1 (stereo not drawn)	-3.13
O=C(CSc1nn(-c2ccc(F)cc2)c(=S)s1)N1CCN(C(=O)c2ccco2)CC1	-75
COc1cccc(CN2CCC(n3nccc3NC(=O)CCOc3ccccc3)CC2)c1	-62
CCOC(=O)N1CCN(C(=O)COc2cccc3c2CCN(Cc2cccc(C)c2)C3=O)CC1	-53.6
